{
  "source": "paper PMC4336329",
  "about": "(PLoS ONE, 2015)",
  "note": "About 14,000 (4.5%) of roughly 310,000 compounds showed an effect of 50% or more. Effects have a minus sign here. For the sample, strong results were picked, then their nearest neighbours and some compounds at random.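 Note: peak tail current of the secondary pulse compared with the same well before compound.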",
  "data": [
    {"molecular_target": "human ether-à-go-go-related gene (hERG) potassium channel (human, UniProt Q12809)", "sequence (Q12809 whole entry, looked up)": "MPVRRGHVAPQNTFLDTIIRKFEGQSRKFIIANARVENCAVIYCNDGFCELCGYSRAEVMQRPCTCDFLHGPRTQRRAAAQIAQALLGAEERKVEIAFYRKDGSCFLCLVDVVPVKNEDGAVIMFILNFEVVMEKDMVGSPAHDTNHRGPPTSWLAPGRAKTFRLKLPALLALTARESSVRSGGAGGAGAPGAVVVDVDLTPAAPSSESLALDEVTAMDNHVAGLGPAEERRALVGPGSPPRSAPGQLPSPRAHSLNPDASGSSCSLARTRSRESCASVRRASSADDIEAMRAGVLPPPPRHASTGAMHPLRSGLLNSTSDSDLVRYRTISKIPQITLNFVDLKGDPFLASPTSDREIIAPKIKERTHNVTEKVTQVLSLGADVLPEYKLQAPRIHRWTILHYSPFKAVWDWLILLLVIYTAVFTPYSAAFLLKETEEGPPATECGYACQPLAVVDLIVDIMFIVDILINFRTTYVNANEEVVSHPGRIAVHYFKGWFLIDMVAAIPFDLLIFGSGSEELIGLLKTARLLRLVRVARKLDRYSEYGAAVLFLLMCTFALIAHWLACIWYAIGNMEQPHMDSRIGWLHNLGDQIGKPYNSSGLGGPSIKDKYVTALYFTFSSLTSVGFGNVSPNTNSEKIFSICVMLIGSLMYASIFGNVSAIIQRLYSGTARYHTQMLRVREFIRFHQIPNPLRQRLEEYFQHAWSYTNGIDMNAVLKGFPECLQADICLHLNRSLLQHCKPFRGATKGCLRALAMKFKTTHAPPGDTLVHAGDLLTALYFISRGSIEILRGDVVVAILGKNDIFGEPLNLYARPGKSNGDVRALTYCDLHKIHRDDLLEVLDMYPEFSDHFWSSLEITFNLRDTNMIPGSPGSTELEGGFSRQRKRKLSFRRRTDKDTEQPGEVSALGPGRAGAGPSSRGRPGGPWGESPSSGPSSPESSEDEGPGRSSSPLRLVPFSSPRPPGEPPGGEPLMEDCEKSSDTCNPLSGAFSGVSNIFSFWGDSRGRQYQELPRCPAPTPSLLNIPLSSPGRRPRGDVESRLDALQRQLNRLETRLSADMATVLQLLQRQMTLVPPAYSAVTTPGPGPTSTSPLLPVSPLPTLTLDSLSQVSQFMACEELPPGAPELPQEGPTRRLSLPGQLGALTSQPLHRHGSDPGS", "assay": "primary screen, population patch clamp on CHO cells stably expressing hERG; higher = less effect of the substance", "units": {"hERG current change (%, negative = inhibition) at 10uM": "%"}, "values": [
      {"smiles": "CC(=O)Nc1ccccc1C(=O)N1CCN(Cc2ccccc2)CC1", "hERG current change (%, negative = inhibition) at 10uM": 5.02},
      {"smiles": "COc1cc(CCCN[C@H](CN)Cc2ccccc2)cc(OC)c1OC", "hERG current change (%, negative = inhibition) at 10uM": -4.22},
      {"smiles": "COc1ccc(CNC(=O)C2(CC3CC(c4ccccc4)=NO3)CCN(C(=O)C3CCCC3)CC2)cc1", "note": "(stereo not drawn)", "hERG current change (%, negative = inhibition) at 10uM": -71.6},
      {"smiles": "CN(C)S(=O)(=O)c1cccc(NC(=S)NC2CCCCC2)c1", "hERG current change (%, negative = inhibition) at 10uM": 6.69},
      {"smiles": "COc1ccc(-c2cc(NCCc3ccncc3)n3ncnc3n2)cc1", "hERG current change (%, negative = inhibition) at 10uM": -55.8},
      {"smiles": "Cc1ccc2c(CC(=O)N3CCN(c4ccccc4)CC3)coc2c1", "hERG current change (%, negative = inhibition) at 10uM": -22},
      {"smiles": "CC(C)CCNS(=O)(=O)c1cc2c3c(c1)CCN3C(=O)CC2", "hERG current change (%, negative = inhibition) at 10uM": 2.2},
      {"smiles": "Nc1nc(COC(=O)C2CC(=O)N(Cc3ccccc3Cl)C2)nc(Nc2ccccc2)n1", "note": "(stereo not drawn)", "hERG current change (%, negative = inhibition) at 10uM": -55.6},
      {"smiles": "CCOc1ccc(-n2c(SCC)nc3c(c2=O)SCC3)cc1", "hERG current change (%, negative = inhibition) at 10uM": 15},
      {"smiles": "Cc1ccc(NCN2C(=O)C3CC=CCC3C2=O)cc1", "note": "(stereo not drawn)", "hERG current change (%, negative = inhibition) at 10uM": 2.67},
      {"smiles": "O=C(NN=C1CCCC1)c1[nH]c2ccc(Cl)cc2c1-c1ccccc1", "hERG current change (%, negative = inhibition) at 10uM": 7.13},
      {"smiles": "CCOc1ccc(Nc2cc(=O)oc3ccccc23)cc1", "hERG current change (%, negative = inhibition) at 10uM": 7.78},
      {"smiles": "Cc1cc(NC(=O)CSc2nc3c(sc4ccccc43)c(=O)n2CCc2ccccc2)n[nH]1", "hERG current change (%, negative = inhibition) at 10uM": -19.6},
      {"smiles": "COc1cc(C(=O)OCC(=O)N2CCOCC2)c([N+](=O)[O-])cc1OC", "hERG current change (%, negative = inhibition) at 10uM": 14.5},
      {"smiles": "O=C(N/N=C/c1cc([N+](=O)[O-])ccc1O)c1cccc(N2CCCC2=O)c1", "hERG current change (%, negative = inhibition) at 10uM": 3.22},
      {"smiles": "COC(=O)CN(C)C(=O)CC1C(=O)NCCN1CC(C)(C)C", "note": "(stereo not drawn)", "hERG current change (%, negative = inhibition) at 10uM": 22.8},
      {"smiles": "COc1ccccc1S(=O)Cc1ccc(C(=O)NCCc2ccc(Cl)cc2)o1", "note": "(stereo not drawn)", "hERG current change (%, negative = inhibition) at 10uM": -65.4},
      {"smiles": "C=CCOc1ccc(Br)cc1CNCCCN1CCOCC1.Cl", "hERG current change (%, negative = inhibition) at 10uM": -27.7},
      {"smiles": "N#CCCN1CCN(S(=O)(=O)c2ccc(S(=O)(=O)N3CCCC3)cc2)CC1", "hERG current change (%, negative = inhibition) at 10uM": 4.66},
      {"smiles": "COc1ccc(CC(=O)NCC2CCCN(Cc3ccc(OC)cc3F)C2)cc1", "note": "(stereo not drawn)", "hERG current change (%, negative = inhibition) at 10uM": -36.9},
      {"smiles": "O=C(COC(=O)c1c2c(nc3ccccc13)CCCC2)Nc1ccc2c(c1)OCO2", "hERG current change (%, negative = inhibition) at 10uM": 3.1},
      {"smiles": "CNC(=S)Nc1cccc(S(=O)(=O)NC2=NCCC2)c1", "hERG current change (%, negative = inhibition) at 10uM": -7.6},
      {"smiles": "COc1ccccc1C(=O)CSc1nccn1C", "hERG current change (%, negative = inhibition) at 10uM": -11.1},
      {"smiles": "CCn1c(=O)cc(SCC(=O)N2CCCCC2)c2ccccc21", "hERG current change (%, negative = inhibition) at 10uM": -7.44},
      {"smiles": "Cl.Oc1ccc(C2=CSC3=NCCN23)cc1O", "hERG current change (%, negative = inhibition) at 10uM": -1.2},
      {"smiles": "Cc1c(C(=O)Nc2ccc(-c3nnc4n3CCCCC4)cc2)oc2c1ccc1ccccc12", "hERG current change (%, negative = inhibition) at 10uM": -13.8},
      {"smiles": "Nc1c(N=O)c(=O)[nH]c(=O)n1-c1ccccc1", "hERG current change (%, negative = inhibition) at 10uM": 10.2},
      {"smiles": "O=C(c1cccc(S(=O)(=O)NCc2ccccc2)c1)N1CCN(c2cccc(C(F)(F)F)c2)CC1", "hERG current change (%, negative = inhibition) at 10uM": -4.17},
      {"smiles": "COC(=O)c1cn(NC(=O)C2CCC(C(C)(C)C)CC2)c(=O)c2ccccc12", "note": "(stereo not drawn)", "hERG current change (%, negative = inhibition) at 10uM": 13.7},
      {"smiles": "COc1cccc(C(=O)Nc2cc([N+](=O)[O-])ccc2N2CCN(C)CC2)c1", "hERG current change (%, negative = inhibition) at 10uM": -71.7},
      {"smiles": "O=C(CSc1nc(-c2ccc(F)cc2)cs1)N1CCN(C(=O)c2ccco2)CC1", "hERG current change (%, negative = inhibition) at 10uM": -57},
      {"smiles": "CCN(CC)CCCn1c(=S)[nH]c2ncccc2c1=O", "hERG current change (%, negative = inhibition) at 10uM": -15.9},
      {"smiles": "Nc1cc(C(=O)OCC(=O)c2ccc(CC(=O)N3CCOCC3)s2)ccc1Cl", "hERG current change (%, negative = inhibition) at 10uM": -27.8},
      {"smiles": "Cc1ccccc1NC1=NCC(C)S1", "note": "(stereo not drawn)", "hERG current change (%, negative = inhibition) at 10uM": -2.32},
      {"smiles": "Clc1ccc(C[n+]2cc(-c3ccccc3)n3c2CCC3)cc1Cl.[Cl-]", "hERG current change (%, negative = inhibition) at 10uM": -45.1},
      {"smiles": "O=S(=O)(Cc1ccccc1)N1CCn2c(nc3ccccc32)C1", "hERG current change (%, negative = inhibition) at 10uM": 9.91},
      {"smiles": "COc1ccc(C2c3ccc(O)cc3Oc3ncn(CC(C)C)c(=N)c32)cc1", "note": "(stereo not drawn)", "hERG current change (%, negative = inhibition) at 10uM": -69.8},
      {"smiles": "Cc1cc[n+](CC(=O)c2ccc3c(c2)OCCO3)cc1.[Br-]", "hERG current change (%, negative = inhibition) at 10uM": -22.2},
      {"smiles": "CC[n+]1c(/C=C/Nc2ccccc2)oc2ccccc21.[I-]", "hERG current change (%, negative = inhibition) at 10uM": -70.4},
      {"smiles": "CC(=O)Nc1ccc(Nc2ncnc3ccccc23)cc1", "hERG current change (%, negative = inhibition) at 10uM": 10.9},
      {"smiles": "Cc1ccc(C)c(NC(=S)NNC(=O)c2csc3c2CCC(C)C3)c1", "note": "(stereo not drawn)", "hERG current change (%, negative = inhibition) at 10uM": 3.17},
      {"smiles": "Cc1ccc(C)n1-c1ccc(N2CCOCC2)nc1", "hERG current change (%, negative = inhibition) at 10uM": -1.52},
      {"smiles": "CC(NC(=O)NC1CCCCC1)C(c1cccs1)N1CCN(c2ccccc2)CC1", "note": "(stereo not drawn)", "hERG current change (%, negative = inhibition) at 10uM": -48.6},
      {"smiles": "CCCCCCCNC(=O)c1cc(-c2ccncc2)nc2ccccc12", "hERG current change (%, negative = inhibition) at 10uM": 7.84},
      {"smiles": "CCOc1ccc(CN2CCNC(=O)C2CC(=O)NC2CCOCC2)cc1", "note": "(stereo not drawn)", "hERG current change (%, negative = inhibition) at 10uM": -44.7}
    ]}
  ]
}
